Measured values reported in PubChem BioAssay (NCATS).
Records with an inconclusive call do not appear. The source made the active and inactive calls. The call rests on the fitted dose curve; in most records, active means well fitted curve in the direction sought with a large enough effect; inconclusive means small, poorly fitted or top-dose-only effect, or another doubt; inactive means no such curve, though single readings can be large; an effect the other way counts as inactive or inconclusive.

How the values were obtained:
[1] = MultiTox-Fluor Cytotoxicity Assay - LYMP1-002 - Live Cells (AID 955)
From the text: NIH Chemical Genomics Center [NCGC]
NIH Molecular Libraries Screening Centers Network [MLSCN]
National Institutes of Environmental Health Sciences [NIEHS]
National Toxicology Program [NTP]
We have developed a 1536-well cell-based assay for quantitative high throughput screening (qHTS) against a number of cell lines to determine in vitro cytotoxicity of small molecules. This particular assay uses a human lymphoblastoid cell line (LYMP1-002) purchased from Coriell Institute.
NCGC Assay Protocol Summary:
The MultiTox-Fluor Cytotoxicity Assay (Promega) is a homogeneous method to simultaneously measure the relative number of live and dead cells in culture by detecting changes in cell membrane integrity. There are two fluorogenic peptide substrates in the assay reagent. Viable cells are determined when the cell-permeant substrate (GF-AFC) enters the cell and is cleaved by protease from live cells resulting in liberated fluorophore. […] The dead cells are determined by using fluorogenic cell-impermeant peptide substrate (bis-AAF-R110) which cleaved by dead cell proteases leaking from damaged cell membrane.
Using the MultiTox-Fluor Cytotoxicity Assay, the relative number of live cells was measured in the lymphoblastoid cell line with complete culture medium following compound treatment for 16 hours. […] AC50 values were determined from concentration-response data modeled with the standard Hill equation. […]

[2] = MultiTox-Fluor Cytotoxicity Assay - LYMP1-002 - Dead Cells (AID 960); further: nearly all actives have a fitted effect of over 60% in size
Method in brief: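 Dead-cell fluorescence (Ex/Em 485/520) after 16 h compound exposure at 37 C of LYMP1-002 lymphoblastoid cells in complete medium; AC50 by Hill equation, with data scaled between DMSO and 15 uM tetraoctylammonium bromide.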

[3] = MultiTox-Fluor Cytotoxicity Assay - LYMP1-003 - Dead Cells (AID 961); further: nearly all actives have a fitted effect of over 70% in size
Method in brief: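 LYMP1-003 lymphoblastoid, 2500 cells/well, 5 hr settle then 16 hr cpd at 37 C; MultiTox-Fluor reagent 60 min RT; Ex/Em 485/520 dead-cell signal; norm. DMSO = 0%, 15 uM tetraoctylammonium bromide = 100%; Hill AC50.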

[4] = MultiTox-Fluor Cytotoxicity Assay - LYMP1-003 - Live Cells (AID 962);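 further: cells exposed to compound for 16 hours at 37 °C; cytotoxic hits lower the live-cell protease signal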
Method in brief: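 Live-cell protease activity (GF-AFC substrate, 405/510 nm, 60 min at room temperature) after 16 h, 37 C compound exposure of human lymphoblastoid LYMP1-003 cells; concentration-response fitted to the Hill equation for AC50.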

[5] = Cell Viability - LYMP1-003 - Assay at 24 hr (AID 963)
Method in brief: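 Concentration-response qHTS: ATP loss measured by CellTiter-Glo luminescence after 24 h compound exposure at 37 C. Cells were LYMP1-003 human lymphoblastoid, 2500 per well. AC50 derived via standard Hill equation modeling.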

[6] = Cell Viability - LYMP1-003 - Assay at 40 hr (AID 964); further: series mostly up to about 92 µM; nearly all actives have a fitted effect of over 60% in size
Method in brief: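 Viability is taken as cellular ATP, read by CellTiter-Glo luminescence after 40 h of compound exposure at 37 C. Cells: human lymphoblastoid line LYMP1-003 at 2500/well; AC50 values derived by Hill-equation fitting of concentration-response data.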

[7] = Cell Viability - LYMP2-003 (AID 965);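 further: cells exposed to compounds for 24 h before reading; nearly all actives have a fitted effect of over 50% in size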
Method in brief: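 Acute cytotoxicity is scored as a concentration-dependent drop in intracellular ATP, measured by luciferase luminescence in human lymphoblastoid cells treated for 24 hours at 37 C. AC50 values derive from Hill-equation modelling.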

[8] = Cell Viability - LYMP2-004 (AID 966); further: nearly all actives have a fitted effect of over 65% in size
Method in brief: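 AC50 values come from Hill modelling of concentration-dependent loss of intracellular ATP, measured by CellTiter-Glo luminescence. Human LYMP2-004 lymphoblastoid cells (2500/well) were exposed to compound for 24 h at 37 C.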

[9] = Cell Viability - LYMP2-005 (AID 967); further: series mostly up to about 92 µM
Method in brief: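 qHTS viability screen in LYMP2-005 cells: 24 h at 37 C with compound, ATP luminescence via CellTiter-Glo, AC50 from Hill curves.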

[10] = Cell Viability - LYMP2-009 (AID 968); further: series mostly up to about 92 µM; nearly all actives have a fitted effect of over 55% in size

Measured: outcome

Cc1cc(O)c2c(c1)C(=O)c1cccc(O)c1C2=O
inactive: all assays above
